Only some compounds are listed: those with a hit (about 10% of all), similar ones and a draw of the others.
BAZ2B inh = qHTS Assay for Inhibitors of BAZ2B; Bromodomain adjacent to zinc finger domain protein 2B (Homo sapiens), Q9UIF8; AlphaScreen BAZ2B-H3K14Ac peptide displacement; Potency, µM (top dose mostly 114 µM), hits mostly inhibitors; 360,000 tested, 4.4% active; AID 504333, 2011; note: nearly all actives have a fitted effect of over 60% in size
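Multi-concentration screen (max 110 uM) measuring displacement of acetylated histone H3 peptide from BAZ2B by AlphaScreen, using 50 nM protein, 50 nM peptide and 10 ug/mL streptavidin donor plus Ni-chelate acceptor beads.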
CtBP-E1A inh = qHTS Assay for Inhibitors of the CtBP/E1A Interaction; activity change, % (no concentration beside the values); 340,000 tested, 0.49% active; CtBP / adenovirus E1A interaction (AlphaScreen); AID 651724, 2012; AlphaScreen GST-E1A/His-CtBP binding, 1536-well; active compounds read low; in the data active = activity change below about -65%; inconclusive = mostly about -30% to -63%
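Homogeneous bead-based format: GST-tagged E1A captured on glutathione donor beads, His-tagged CtBP on nickel acceptor beads; compounds precede bead addition by 2 h at 37 °C.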
Six1-Eya2 inh = qHTS Assay for Inhibitors of the Six1/Eya2 Interaction | Homeobox protein SIX1 (Homo sapiens) + Protein phosphatase EYA2 (Homo sapiens), … | AlphaScreen GST-Six1/His-Eya2 binding, biochemical; active compounds read low | activity change, % (concentration not given with the values) | 360,000 tested, 0.56% active | AID 651725, 2012; in the data active = activity change below about -65%; inconclusive = mostly about -30% to -63%
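Homogeneous AlphaScreen proximity assay pairing GST-Six1 with His-tagged Eya2 (added as 5X mix: 250 nM and 500 nM) in 50 mM Tris pH 8.0, 300 mM NaCl, 1 mM TCEP. Glutathione donor and nickel acceptor beads; 1 h, 37 °C, dark.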
HP1b binding inh = HTS for Inhibitors of HP1-beta Chromodomain Interactions with Methylated Histone Tails | Chromobox protein homolog 1 (Homo sapiens), P83916 | AlphaScreen HP1-beta / biotin-H3K9me3 peptide binding | Potency, µM (doses to about 114 µM), most hits filed as inhibitors | 390,000 tested, 0.56% active; note: nearly all actives have a fitted effect of over 70% in size
Target sequence (P83916 whole entry, looked up): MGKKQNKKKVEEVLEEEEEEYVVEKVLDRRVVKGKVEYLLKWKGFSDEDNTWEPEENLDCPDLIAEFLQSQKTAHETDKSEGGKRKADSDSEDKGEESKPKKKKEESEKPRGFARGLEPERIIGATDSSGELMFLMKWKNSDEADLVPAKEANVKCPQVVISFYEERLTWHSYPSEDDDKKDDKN
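HP1-beta protein (50 nM final) preincubated 30 min at room temperature with biotinylated H3(1-18)K9me3 peptide (50 nM) in PBS pH 7.4, 0.01% Tween-20, then compound added for 30 min. AlphaScreen streptavidin donor/nickel chelate acceptor beads (10 ug/mL final), 30 min dark, luminescence read.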
G9a block = qHTS Assay for Inhibitors of Histone Lysine Methyltransferase G9a. Histone-lysine N-methyltransferase EHMT2 (Homo sapiens), Q96KQ7. G9a H3K9 monomethylation, AlphaScreen, 2 h. Potency, µM (titrated, usually from 102 µM), usual class: inhibitors. 350,000 tested, 8.8% active. AID 504332, 2011; note: nearly all actives have a fitted effect of over 75% in size
Target sequence (Q96KQ7 913-1193 limits assumed): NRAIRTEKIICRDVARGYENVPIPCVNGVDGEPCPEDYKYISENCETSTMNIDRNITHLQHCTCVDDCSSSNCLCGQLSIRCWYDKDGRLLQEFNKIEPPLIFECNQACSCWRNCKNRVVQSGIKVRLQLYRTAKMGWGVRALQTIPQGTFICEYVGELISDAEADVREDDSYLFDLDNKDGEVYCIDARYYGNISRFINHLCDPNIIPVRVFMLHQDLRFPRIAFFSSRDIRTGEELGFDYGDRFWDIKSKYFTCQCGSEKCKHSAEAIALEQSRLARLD
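Step 1: enzyme (final 20 nM) with compound, 15 min RT. Step 2: substrate peptide 500 nM and SAM 20 uM, 2 h RT. Step 3: anti-H3K9me1 antibody and AlphaScreen beads, 10 min, then plate read.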
JMJD2A Tudor inh = qHTS Assay for Inhibitors of JMJD2A-Tudor Domain. Lysine-specific demethylase 4A (Homo sapiens), O75164. AlphaScreen JMJD2A-Tudor / H3K4me3 peptide binding. Potency, µM (doses to about 114 µM), actives largely listed as inhibitors. 390,000 tested, 4.4% active; note: nearly all actives have a fitted effect of over 50% in size
Numbers stand for hits; - = inactive; ? = inconclusive; . = not tested or not shown; [ ] = another dose, or the depositor's remark. Unless noted, calls come from the whole dose curve; as a rule, active = well fitted inhibition curve with a large enough effect; inconclusive = small, poorly fitted or top-dose-only effect; inactive = no such curve, though single readings can be large or run the other way.

SMILES	BAZ2B inh	CtBP-E1A inh	Six1-Eya2 inh	HP1b binding inh	G9a block	JMJD2A Tudor inh
CCNC(=O)C1CCN(Cc2cc3ccccc3n2Cc2ccc(C)cc2)CC1	-	.	.	-	-	-
COc1cc(CN2CCCC(CO)(Cc3cccc(Cl)c3)C2)cc(OC)c1O (stereo not drawn)	-	-	-	-	50µM	-
CCCN1CCC(=NNC(=O)c2ccc(Br)o2)CC1	-	-	-	-	-	-
CCOC(=O)C1=C(O)c2ccccc2C(=O)/C1=C\c1ccc(CC)cc1	20µM	-	-	-	5.62µM	22.4µM
CCOc1ccccc1N1C(=O)CC(Sc2n[nH]c(-c3ccccc3)n2)C1=O (stereo not drawn)	?	-	-	13µM	1.6µM	1.4µM
CCOc1ccc(-c2csc(NNC3=NCCCCC3)n2)cc1	50µM	.	-	?	7.9µM	-[11.4 µM]
CN=c1scc(C)n1/N=C/c1ccc(O)c(O)c1O	25µM	?	?	?	?	50µM
CCOC(=O)c1c(NC(=O)c2ccc(S(=O)(=O)N(CC(C)C)CC(C)C)cc2)sc2c1CCN(CC)C2	-	.	.	-	-	-
COC(=O)c1c(NC(=O)c2cc3ccccc3c(=O)o2)sc2c1CCCC2	-	.	.	-	-	-
O=C(/C=C\c1ccco1)Nc1nc(-c2ccc3ccccc3c2)cs1	?	-	-	-	50µM	-
C=C(C)CC1Nc2ccccc2NC1CC(=C)C (stereo not drawn)	50µM	-	-	-	?	79µM
O=C(NC1CCCCCC1)c1cc2c(Cl)nc3ccccc3c2s1	-	.	.	-	-	-
Cc1ccc(C)c(S(=O)(=O)N2CCN(C(=O)CN3C(=O)C4CC=CCC4C3=O)CC2)c1 (stereo not drawn)	-	-	-	-	50.1µM	-
Fc1ccc(OCCOCCN2CCCC2)cc1	.	-	-	?	.	6.31µM
CCOC(=O)C1C(c2ccc(O)c(OC)c2)NC(=O)NC1(O)C(F)(F)F (stereo not drawn)	?	-	-	-	.	-
COc1ccc(-n2ncc(C(=O)Nc3ccc4c(c3)OCO4)c2C2CCN(C(=O)OC(C)(C)C)CC2)cc1	-	.	.	-	-	?
CCOC(=O)c1c(C)n(C)c2cc(Br)c(OC)cc12	-	-	-	-	-	-
CCN(C(=O)NCc1noc2ccccc12)c1cc(C)ccc1C	-	.	.	-	-	-
COc1cc(OC)c(NC(=O)c2ccc(-n3cnc4cccnc43)cc2)cc1Cl	-	.	.	-	-	-
COCCCNC(=O)c1nn(-c2ccc(C)cc2)c(=O)n(C)c1=O	-	.	.	-	-	-
Cc1ccc(-n2cc(C(=O)OCc3ccc(Cl)cc3)c3ccccc3c2=O)cc1	-	.	.	-	-	-
CC(C(=O)Nc1ccccc1F)N1CCN(C)CC1 (stereo not drawn)	50µM	.	.	.	?	.
CCN(CC)C1CCS(=O)(=O)C1 (stereo not drawn)	-	-	-	-	-	-
COc1ccc(C(CCN2CCN(c3ccccc3)CC2)c2c(O)cc(OC)cc2OC)cc1 (stereo not drawn)	28µM	-	?	-	-[12.7 µM]	16µM
COC(=O)C1=C(C)N(Cc2ccco2)C(=O)N[C@H]1c1ccc(Br)cc1	?	.	.	.	50µM	.
SMILES	BAZ2B inh	CtBP-E1A inh	Six1-Eya2 inh	HP1b binding inh	G9a block	JMJD2A Tudor inh
Cc1ccc(O)c(N=NC2=C(O)CC(C)(C)CC2=O)c1	31.6µM	-	-90.3	-	?	56.2µM
C/C(=N\N=C1\NC(=O)C(CC(=O)O)S1)c1ccccn1 (stereo not drawn)	50.1µM	?	?	-	.	?
CCOC(=O)c1sc2ccccc2c1S(=O)(=O)N1CCN(c2cccc(C)c2C)CC1	-	.	.	-	-	-
Cc1cccc(N=C2NN=C(c3ccc4c(c3)OCCO4)CS2)c1	-	?	-	-	-[12.7 µM]	-
S=C1NNC2(NN1)C1CC3CC(C1)CC2C3	-	-	-	-	8.91µM	?
COc1ccccc1N1CCN(C(=O)c2cnn(-c3ccc(F)cc3F)c2C2CCNCC2)CC1	-	.	.	-	-	-
O=C1CCCc2c1cc(-c1ccccc1)n2-c1ccccc1	25.1µM	?	?	?	44.7µM	39.8µM
O=C(Nc1cc(F)ccc1F)N1CCC(CN2CCCC2)CC1	-	.	.	-	-	-
Cc1ccc(S(=O)(=O)N2CCN(Cc3cc(=O)n4nc(-c5ccccc5Cl)sc4n3)CC2)cc1	-	.	.	-	-	-
Cc1ccccc1OCC(O)Cn1c(Br)nc2c1c(=O)[nH]c(=O)n2C (stereo not drawn)	-	-	-	-	-	-
S=c1[nH]nc(-c2ccccn2)n1/N=C/c1ccc(-c2ccccc2Cl)o1	25µM	?	?	?	1.1µM	28µM
Nc1ccc(SCc2cccnc2)cc1	-	-	-	-	45µM	-
Cc1[nH]n(-c2ncc(-c3ccccc3)s2)c(=O)c1C(c1ccc(Br)cc1)C(C#N)C#N (stereo not drawn)	35µM	-	-	40µM	?	50µM
COCCCN1C(=O)C(=O)/C(=C(/O)c2ccc(OC(C)C)cc2)C1c1ccncc1 (stereo not drawn)	?	-	-	-	45µM	-
Nn1c(C2CCCCC2)nc2ccccc2c1=O	-	.	-	-	-[12.7 µM]	-
Cc1cc(Nc2sc(C(=O)c3ccc(F)cc3)c(N)c2C(=O)Nc2ccc(F)cc2)ccc1Cl	?	.	.	-	?	?
NCc1nc2cccnc2n1Cc1ccccc1Cl	.	.	.	-	?	?
COCCCN1C(=O)C2C(C(=O)Nc3cc(C)cc(C)c3)C3C=CC2(O3)C1C(=O)NC1CCCCC1 (stereo not drawn)	-	-	-	-	89µM	-
Cc1c(-n2cc(C(=O)O)c(=O)c3cc(F)c(N4CCCC4)c(F)c32)c(=O)n(-c2ccccc2)n1C	-	-	-	-	56.2µM	-

From PubChem BioAssay
